# HRas wt GTP: modulators of GTP binding to HRas wildtype, primary screen, biochemical, bead-based flow cytometry, multiplex; GTPase HRas (Homo sapiens), P01112; GST-Ras wt beads, Bodipy-FL-GTP binding; actives lie on both sides; GTP binding activity, % at 10 µM; 190,000 tested, 0.14% active;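 active means GTP binding activity at least 20% away from the 100% baseline, either lowered as inhibitor or raised as activator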
# Target sequence (P01112 whole entry, looked up): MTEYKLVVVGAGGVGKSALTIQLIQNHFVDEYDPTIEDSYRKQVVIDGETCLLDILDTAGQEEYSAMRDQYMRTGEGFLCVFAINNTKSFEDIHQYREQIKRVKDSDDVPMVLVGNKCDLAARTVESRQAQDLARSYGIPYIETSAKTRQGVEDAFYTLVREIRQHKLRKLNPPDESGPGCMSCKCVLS
# Rab7 wt modul: modulators of GTP binding to Rab7, primary screen, biochemical, wildtype, multiplex bead flow cytometry; GTP binding activity (percent of control), % at 10 µM; GST-Rab7 beads, fluorescent GTP binding; actives lie on both sides; untreated = 100%, excess cold GTP = 0%; 190,000 tested, 0.055% active;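 active means fluorescent GTP binding to Rab7 beads changed by at least 20 points from the 100% baseline, either direction, mostly lower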;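 further: median green fluorescence of bound Bodipy-FL-GTP per Rab7 bead population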
# Cdc42 wt GTP: modulators of GTP binding to wildtype Cdc42, primary screen, biochemical, multiplex bead flow cytometry, Bodipy-GTP | GST-Cdc42 beads; actives lie on both sides | AID 761, 2007 | percent activity (GTP binding), % at 10 µM | 190,000 tested, 0.2% active | Cell division control protein 42 homolog (Homo sapiens), P60953;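 active means percent activity GTP binding at least 20 points away from the 100% baseline, either down as inhibitor or up as activator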;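 further: median bead fluorescence of bound Bodipy-FL-GTP at 100 nM; below 100% means less GTP binding so inhibitor and above means activator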
# Target sequence (P60953 whole entry, looked up): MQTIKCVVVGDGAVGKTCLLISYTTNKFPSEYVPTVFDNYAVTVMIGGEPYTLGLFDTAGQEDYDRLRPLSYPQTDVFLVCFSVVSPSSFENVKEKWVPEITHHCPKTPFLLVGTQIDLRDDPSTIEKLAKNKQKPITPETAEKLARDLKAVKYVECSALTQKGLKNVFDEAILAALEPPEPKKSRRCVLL
# Rab2A wt mod: modulators of GTP binding to Rab2A wildtype, primary screen, biochemical, dog, bead-based flow cytometry, multiplex; Ras-related protein Rab-2A (Canis lupus familiaris), P61105; GST-Rab2 wt beads, Bodipy-GTP binding; GTP binding activity, % at 10 µM; 190,000 tested, 0.19% active;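 active means GTP binding activity at least 20 points away from 100%, either lowered or raised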
# Rac1 wt GTP bind: wildtype Rac1 GTP binding modulators, primary screen, biochemical, GST-Rac1 beads, flow cytometry, multiplex; Ras-related C3 botulinum toxin substrate 1 (Homo sapiens), P63000; fluorescent GTP binding; actives lie on both sides; 0 = cold GTP competed, 100 = untreated; GTP binding activity (% of control), % at 10 µM; 190,000 tested, 0.27% active; AID 757, 2007;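 active means GTP binding activity at least 20 points away from the 100% control level, either lower or higher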
# Rac1 act GTP bind: GTP binding modulators of activated mutant Rac1, primary screen, biochemical, bead-based flow cytometry, multiplex, fluorescent GTP. Ras-related C3 botulinum toxin substrate 1 (Homo sapiens), P63000. GST-Rac1 activated beads; actives lie on both sides; 100% means binding = to untreated wells. percent activity (GTP binding), % at 10 µM. 190,000 tested, 0.11% active;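 active means GTP binding at least 20 percentage points away from the 100% baseline, in either direction, so actives lie on both sides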
# A number is an active result; - = inactive; [ ] = dose if it differs, or a comment. This is a sample that favours compounds with a hit; in the whole collection about 0.38% have one here.
SMILES,HRas wt GTP,Rab7 wt modul,Cdc42 wt GTP,Rab2A wt mod,Rac1 wt GTP bind,Rac1 act GTP bind
CN(/N=C/C=C/c1ccccc1)C1=NS(=O)(=O)c2ccccc21,68,-,74,72,65,-
O=C(N/N=C/c1ccccc1)c1ccc(OCc2ccccc2)cc1,-,-,-,-,-,-
O=C(O)c1cccnc1SCc1cccc(Cl)c1,125[activator],124[activator],131[activator],132[activator],129[activator],127[activator]
CC(=O)N1CCCC(C(=O)c2ccc(Oc3ccccc3)cc2)C1 (stereo unspecified),-,-,-,-,-,-
Cc1ccc(S(=O)(=O)/N=C(\N)Nc2nc(C)c3ccccc3n2)cc1,-,-,-,-,-,-
COc1ccc(CNc2nc3c(c(=O)n(Cc4ccc(Cl)cc4)c(=O)n3C)n2C)cc1,-,-,79,78,-,-
COc1ccc2[nH]c3nc(SCC(=O)Nc4ccc5c(c4)OCO5)nnc3c2c1,74,-,74,72,-,-
O=C(COc1cc(Cl)ccc1Cl)Nc1nnc(CC(=O)N2CCOCC2)s1,70,-,71,72,-,-
CCOC(=O)Cn1c(=O)c2c(nc3n2CCN3Cc2ccccc2)n(C)c1=O,-,-,-,-,-,-
COc1ccc(CNc2nc3ccccc3n2Cc2ccc(C)cc2)cc1OC,121[activator],-,131[activator],123[activator],142[activator],125[activator]
O=C(NCc1ccc(Cl)cc1)c1ncn[nH]1,-,-,-,-,-,-
COc1ccc(OC)c(/C=N/NC(=O)c2ccc(Cn3cc([N+](=O)[O-])cn3)o2)c1,-,-,-,78.0,-,-
CC(C)Oc1ccc(/C=N/NC(=O)c2ccc(N(Cc3ccccc3)S(C)(=O)=O)cc2)cc1,-,-,-,74,74,-
COc1ccc(CN2CCCC(CNC(=O)c3ccc(F)cc3)C2)c(C)c1C (stereo unspecified),-,-,-,-,-,-
CCOC(=O)C1=C(C)Nc2nc(SCC)[nH]c(=O)c2C1c1ccncc1 (stereo unspecified),-,-,-,-,-,-
CCn1c2ccccc2c2nnc(SCC(=O)NCCOC)nc21,-,-,-,35,-,-
Cc1ccc(/C(N)=N/OC(=O)CCC2CCCCC2)cc1,-,-,-,-,133[activator],-
COc1cc(C)c2c(c1C=O)Oc1c(c(C)c(O)c3c1C(O)OC3=O)OC2=O (stereo unspecified),-,-,78,-,-,76
Brc1ccc(C2Nc3cccc4cccc(c34)N2)s1,-,-,-,-,-,-
CCC(=O)N1CCc2cc(Br)cc(S(=O)(=O)N(C)c3ccc(OC)cc3OC)c21,-,-,-,-,-,-
CN(C)S(=O)(=O)c1cccc(NC(=O)c2cc3c(=O)n4ccccc4nc3s2)c1,-,-,-,-,-,-
COc1ccc(S(=O)(=O)Nc2ccccc2C(=O)NCc2ccco2)cc1Br,-,-,-,-,-,-
COc1ccc(-c2cnc[nH]2)cc1,-,-,-,-,-,-
Cc1cc(NCc2ccccn2)n2c(nc3ccccc32)c1C#N,75,78,72,70,66,-
Cc1cc(NS(=O)(=O)c2ccc(NC(=O)c3cc4c(=O)n5ccccc5nc4s3)cc2)nc(C)n1,-,-,76,-,-,-
SMILES,HRas wt GTP,Rab7 wt modul,Cdc42 wt GTP,Rab2A wt mod,Rac1 wt GTP bind,Rac1 act GTP bind
COc1cc([N+](=O)[O-])cc(/C=N/NC(=O)c2ccc(NC(=O)c3ccc(C)cc3)cc2)c1O,-,-,-,78,-,-
Clc1ccccc1-c1ccc(/C=N/Nc2nncc(-c3ccccc3)n2)o1,-,-,-,-,79,-
COc1ccc2nc(SCC(=O)Nc3ccc4c(c3)OCCO4)[nH]c2c1,-,-,-,-,-,-
Cn1c(=O)n(Cc2ccc(F)cc2)c(=O)c2c1nc1n2CCN1Cc1ccco1,-,-,-,77,75,-
NC1=NC(=O)/C(=C/c2cn(CCC(=O)O)nc2-c2ccc(F)cc2)S1,-,-,-,-,-,-
O=C(O)CC/C(=C\c1ccc(N2CCCC2)c([N+](=O)[O-])c1)c1nc2ccccc2s1,79,-,75,74,-,75
COC(=O)C1=C(C)NC(=O)/C1=C\c1cc(C)n(-c2ccccc2C)c1C,-,-,-,-,-,-
COc1ccc(CNC(=O)c2ccccc2C(=O)O)cc1,-,-,-,-,-,-
O=c1c2ccccc2nc2c3ccccc3c(Cl)nn12,-,-,-,78,69,-
COc1ccc(-c2cc(=O)c3c(O)c(OC)c(O)cc3o2)cc1,-,-,-,-,-,-
Oc1ccc(NC(=S)N=Nc2c(O)[nH]c3ccccc23)cc1,77,-,71,75,70,-
COc1ccc(OC)c(NC(=O)CSc2nnc(C3CCCCC3)o2)c1,-,-,-,-,-,-
CC(C)CNS(=O)(=O)c1ccc(CCC(=O)Nc2ccc3c(c2)OCO3)cc1,-,-,-,-,-,-
O=C(Nc1nnc(CC(=O)N2CCOCC2)s1)c1cccs1,-,-,-,-,-,-
COc1cc(C(=O)O)c2ccccc2n1,-,-,-,-,-,-
COc1ccc(OCC(=O)Nc2nonc2NC(=O)COc2ccc(OC)cc2)cc1,-,-,-,-,79.0,-
O=C(O)CC/C(=C\c1ccccc1[N+](=O)[O-])c1nc2ccccc2s1,-,-,73,76,-,74
Cc1ccc(NC(=S)NNC(=O)c2c(Cl)c(C)nn2C)cc1,-,-,-,-,-,-
O=C(O)C1CSC(CCc2ccccc2)N1 (stereo unspecified),-,-,-,-,123[activator],-
Cc1nc2ccc(Cl)cc2c(-c2ccccc2Cl)c1CC(=O)O,-,-,-,-,-,-
CCC(C)N(C(=O)CSc1nc(-c2ccccc2)cs1)C1CCS(=O)(=O)C1 (stereo unspecified),-,-,-,-,-,-
O=C(Cn1cnc2cc([N+](=O)[O-])ccc2c1=O)NCc1ccc(Cl)cc1,-,-,77.0,-,74.0,-

# High-throughput results from PubChem.
